{
  "source": "PubChem BioAssay (NCATS)",
  "note": "Values without a mark were called inactive. The rule behind the calls is not given here. Potency is the fitted concentration of half-maximal effect.",
  "data": [
    {"system": "HIV-1 nucleocapsid protein NCp7 (binding to TG oligonucleotide)", "assay": "HIV Nucleocapsid (AID 346);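 note: potency is for inhibitors that block NC binding and lower polarization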", "settings": "HIV-1 NC / fluorescein-TGTGTGTG probe, fluorescence polarization", "method_in_brief": "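HIV-1 NC (100 nM) binding to fluorescein-labelled ssDNA TG4xF (10 nM) in Hepes pH 7.5, 250mM NaCl, 1uM ZnCl2, TCEP and 2-mercaptoethanol; compounds pin-transferred, 1 hr room temperature, fluorescence polarization read on CCD imager.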", "units": {"Potency": "µM"}, "values": [
      {"compound": "O=C(Nc1cccc(F)c1)N1CC[C@@]2(CCCNC2)C1", "Potency": "> 20"},
      {"compound": "O=C(c1cc(C(F)(F)F)cc(C(F)(F)F)c1)N1CCC2(CCCN(c3ccncc3)C2)CC1", "Potency": "> 20"},
      {"compound": "O=C(Nc1cccc(F)c1)N1CC2(CCN(C(=O)c3cccc(F)c3)CC2)C1", "Potency": "> 20"},
      {"compound": "COc1ccc(CNc2cc(-c3cccc(NS(C)(=O)=O)c3)ncn2)c(OC)c1", "Potency": "> 20"},
      {"compound": "CC(=O)N1CCC2(CCCN(c3ccccc3)C2)CC1", "Potency": "> 20"},
      {"compound": "CC(C)NC(=O)N1CC[C@@]2(CCCN(C(=O)c3cnccn3)C2)C1", "Potency": "> 20"},
      {"compound": "CN(C)Cc1ccccc1-c1nc(NC2CCNCC2)c2ccccc2n1", "Potency": "> 20"},
      {"compound": "Cc1nc2cncnc2n(Cc2ccccc2Cl)c1=O", "Potency": "> 20"},
      {"compound": "Cc1nc2cnc(Oc3ccccc3)nc2n(Cc2cccs2)c1=O", "Potency": "> 4"},
      {"compound": "COCCn1c(=O)c(-c2cccc(F)c2)nc2cncnc21", "Potency": "> 20"},
      {"compound": "COc1ccc(C(=O)N2CCC[C@@]3(CCN(Cc4ccc(C#N)cc4)C3)C2)cc1", "Potency": "> 20"},
      {"compound": "c1csc(CNc2ncncc2-c2ccoc2)c1", "Potency": "> 20"},
      {"compound": "COc1ncc2nc(-c3cc(F)cc(F)c3)c(=O)n(Cc3cccs3)c2n1", "Potency": "> 20"},
      {"compound": "Cn1c(=O)c(-c2cccc(F)c2)nc2cncnc21", "Potency": "> 20"},
      {"compound": "c1cncc(-c2cc(-n3ccnc3)ncn2)c1", "Potency": "> 20"},
      {"compound": "Cn1c(=O)c(-c2cc(F)cc(F)c2)nc2cnc(Oc3cccc(Cl)c3)nc21", "Potency": "> 20"}
    ]}
  ]
}
